# Source: PubChem BioAssay
# The source made the active and inactive calls.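 How the source made its calls: active means viability loss from added drug above about 55%, and viability with drug at most 40%, in both replicates (limit read from the data, passing the limit was not always enough); inconclusive means both conditions met in only one replicate; inactive means neither replicate meets both conditions.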
# Assay: MRP1 drug-resistance reversers in H69AR cells – cell-based, doxorubicin co-treatment, pilot screen (AID 601)
# Conditions: H69AR cells + 2 uM doxorubicin, CellTiter-Glo, 72 h; at 10 µM; stronger effect = higher value
row,Compound,differential viability (reversal)
1,CCOC(=O)C1CCCCC12C(C#N)=C(N)Oc1n[nH]c(C)c12 (configuration not stated),-6.3% (inactive)
2,COCCOC(=O)C1=C(N)Oc2c(c(=O)oc3ccccc23)C1c1ccncc1 (configuration not stated),4.34% (inactive)
3,CCN1CCN(c2ncnc3ccc(Br)cc23)CC1,-8.96% (inactive)
4,CCOP(=S)(OCC)c1ccc(N(C)C)cc1,-9.22% (inactive)
5,NC(=O)CSP(=O)(c1ccccc1)c1ccccc1,10.1% (inactive)
6,Nc1ccc(C2(c3ccc(N)cc3)CN3CCC2CC3)cc1,6.37% (inactive)
7,CN(C)c1cc(N)c2c(n1)CCC2 (tested in a mixture with another compound),-1.48% (inactive)
8,CCOc1ccc(-n2c(O)c(C=NCCN3CCNCC3)c(=O)[nH]c2=O)cc1,-4.71% (inactive)
9,CC(=NCCCO)c1c(O)n(Cc2ccccc2)c(=O)[nH]c1=O,4.15% (inactive)
10,Cc1cc(N2C(=O)C3CCCN3C2c2cccc(Cl)c2)no1 (configuration not stated),21% (inactive)
11,COc1ccc(S(=O)(=O)NC(CC(=O)N2CCC3(CC2)OCCO3)c2ccco2)cc1 (configuration not stated),5.91% (inactive)
12,COc1ccccc1N1CCN(Cc2c(F)cccc2F)CC1,-2.56% (inactive)
13,CSc1ccc(CNC2CN3CCC2CC3)cc1 (configuration not stated),7.31% (inactive)
14,Cc1ccc(C)c(NC2=NCCCS2)c1,11.3% (inactive)
15,CC1=C(C(=O)OC(C)C)[C@]2(C(=O)N(CC(N)=O)c3ccccc32)C(C#N)=C(N)O1,15.5% (inactive)
16,CCCCn1c(O)c(C(C)=NCCc2ccccc2)c(=O)[nH]c1=O,4.16% (inactive)
17,O=C1C2CCCN2C(c2ccc(Cl)c(Cl)c2)N1c1ccccn1 (configuration not stated),11.4% (inactive)
18,COC(=O)CC1(Cc2ccccc2)C(=O)NC(=O)NC1=O,13.1% (inactive)
19,Cc1ccc(S(=O)(=O)Cc2ccc(C(=O)N3CCC4(CC3)OCCO4)o2)cc1,-3.13% (inactive)
20,O=C1CC(N2CCC(n3c(=O)[nH]c4ccccc43)CC2)C(=O)N1c1ccc(F)cc1 (configuration not stated),3.01% (inactive)
21,CCOc1cc2[nH]c(=S)n(CCCC(=O)N3CCC4(CC3)OCCO4)c(=O)c2cc1OCC,-4% (inactive)
22,CC(=NCc1ccc2c(c1)OCO2)c1c(O)n(C)c(=O)n(C)c1=O,1.15% (inactive)

# Same assay, conditions: H69AR cells + 2 uM doxorubicin, CellTiter-Glo, 72 h; measured here: viability with 2 uM doxorubicin; at 10 µM; stronger effect = lower value
row,Compound,viability [%]
1,CC(C)(C)C(O)C(Oc1ccc(Cl)cc1)n1cncn1 (configuration not stated),81.7
2,COc1cc(/C=N/n2cnnc2)ccc1OC(=O)N(C)C,92.7
3,Nc1ccnn1C1CCNCC1,102
4,COC(=O)c1c(C)n(Cc2ccc3c(c2)OCO3)c2ccc(O)cc12,100
5,O=C(c1ccc(CS(=O)(=O)c2ccccc2)o1)N1CCC2(CC1)OCCO2,92
6,COc1cc(C2NCc3ccccc3-n3cccc32)ccc1O (configuration not stated),90.9
7,COc1ccc(CN2CCN(C(=O)Cc3ccccc3)CC2)c(OC)c1,87.4
8,CC(C)OC(=O)c1c(N)n(CC2CCCO2)c2nc3ccccc3nc12 (configuration not stated),89.7
9,O=C(c1sc2ccccc2c1Cl)N1CCC2(CC1)OCCO2,102
10,CSc1ccc(C(=O)C(C)(C)N2CCOCC2)cc1,87.2
11,CCCCCCC(N)CC(=O)O (configuration not stated),89.6
12,CC(C)(C)OC(=O)c1c(N)n(Cc2ccco2)c2nc3ccccc3nc12,74.8
13,c1cncc(CNC2=NCCCCC2)c1,91.3
14,COc1ccccc1-n1c(O)c(C=NCc2ccc3c(c2)OCO3)c(=O)[nH]c1=O,88.3
15,O=C(CCCOc1ccc(Cl)cc1Cl)N1CCC2(CC1)OCCO2,81.5
16,Cc1oc2ccc(OC(=O)N(C)C)cc2c1C(=O)OC(C)C,95.8
17,Oc1ccc(C2NCc3ccccc3-n3cccc32)cc1Cl (configuration not stated),82.7
18,O=c1[nH]c(=O)n(-c2ccc(F)cc2)c(O)c1C=Nc1ccccc1N1CCCC1,68.2
19,CCOC(=O)C1CCCCC12C(C#N)=C(N)Oc1n[nH]c(C)c12 (configuration not stated),99.6
20,COCCOC(=O)C1=C(N)Oc2c(c(=O)oc3ccccc23)C1c1ccncc1 (configuration not stated),87.7

row,Compound,viability [%]
1,CCN1CCN(c2ncnc3ccc(Br)cc23)CC1,100
2,CCOP(=S)(OCC)c1ccc(N(C)C)cc1,87.5
3,NC(=O)CSP(=O)(c1ccccc1)c1ccccc1,92.3
4,Nc1ccc(C2(c3ccc(N)cc3)CN3CCC2CC3)cc1,100
5,CN(C)c1cc(N)c2c(n1)CCC2 (tested in a mixture with another compound),87.6
6,CCOc1ccc(-n2c(O)c(C=NCCN3CCNCC3)c(=O)[nH]c2=O)cc1,93.8
7,CC(=NCCCO)c1c(O)n(Cc2ccccc2)c(=O)[nH]c1=O,90.2
8,Cc1cc(N2C(=O)C3CCCN3C2c2cccc(Cl)c2)no1 (configuration not stated),88
9,COc1ccc(S(=O)(=O)NC(CC(=O)N2CCC3(CC2)OCCO3)c2ccco2)cc1 (configuration not stated),88
10,COc1ccccc1N1CCN(Cc2c(F)cccc2F)CC1,96.8
11,CSc1ccc(CNC2CN3CCC2CC3)cc1 (configuration not stated),81.8
12,Cc1ccc(C)c(NC2=NCCCS2)c1,92.9
13,CC1=C(C(=O)OC(C)C)[C@]2(C(=O)N(CC(N)=O)c3ccccc32)C(C#N)=C(N)O1,97.5
14,CCCCn1c(O)c(C(C)=NCCc2ccccc2)c(=O)[nH]c1=O,95.9
15,O=C1C2CCCN2C(c2ccc(Cl)c(Cl)c2)N1c1ccccn1 (configuration not stated),86
16,COC(=O)CC1(Cc2ccccc2)C(=O)NC(=O)NC1=O,88.4
17,Cc1ccc(S(=O)(=O)Cc2ccc(C(=O)N3CCC4(CC3)OCCO4)o2)cc1,93.7
18,O=C1CC(N2CCC(n3c(=O)[nH]c4ccccc43)CC2)C(=O)N1c1ccc(F)cc1 (configuration not stated),100
19,CCOc1cc2[nH]c(=S)n(CCCC(=O)N3CCC4(CC3)OCCO4)c(=O)c2cc1OCC,93.2
20,CC(=NCc1ccc2c(c1)OCO2)c1c(O)n(C)c(=O)n(C)c1=O,96.9
